Measurements taken from PubChem BioAssay.
For some assays here: Results with a measured potency or affinity are listed apart. The source made the active and inactive calls. Unless noted, how the calls were made is not given here.

Key:
[1] = antimalarial activity against Dd2 strain (AID 2302;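 active means growth inhibition above 50% at the single 2 µM test dose, taken to imply half-maximal potency below 2 µM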;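 further: 0% = DMSO untreated growth and 100% = chloroquine plus artemisinin killed control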); details: P. falciparum Dd2 in RBCs, LDH growth readout, 72 h; at 2 µM; stronger effect = higher value
[2] = human hepatoma cell viability loss – ATP luminescence, cytotoxicity control for P. falciparum antimalarial project, primary screen (AID 2303;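 active means inhibition above 50%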;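 further: 0% = DMSO wells and 100% = digitonin-killed cells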); details: HepG2 viability, 24-48 h, at 10 µM, stronger effect = higher value
[3] = target: L-lactate dehydrogenase (Plasmodium falciparum (isolate CDC / Honduras)) (UniProt Q27743); experiment: PfLDH activity inhibition – cell lysate, 3D7 strain, counter-screen for P. falciparum growth inhibition project (AID 2304);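 further: 0% = vehicle and 100% = reference inhibitor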; details: P. falciparum 3D7 crude extract, LDH APAD/NBT absorbance; at 2 µM; stronger effect = higher value
Chain of L-lactate dehydrogenase (Plasmodium falciparum (isolate CDC / Honduras)) (Q27743 whole entry, looked up): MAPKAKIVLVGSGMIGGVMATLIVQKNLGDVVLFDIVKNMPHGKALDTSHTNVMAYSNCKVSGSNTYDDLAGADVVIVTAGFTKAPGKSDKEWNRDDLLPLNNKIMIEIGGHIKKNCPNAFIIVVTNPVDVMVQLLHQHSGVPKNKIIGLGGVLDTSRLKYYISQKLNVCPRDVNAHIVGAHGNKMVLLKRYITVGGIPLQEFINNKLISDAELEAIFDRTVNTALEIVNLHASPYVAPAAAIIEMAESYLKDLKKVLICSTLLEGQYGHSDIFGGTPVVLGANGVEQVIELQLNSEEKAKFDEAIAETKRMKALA

[4] = inhibition of 3D7 malaria parasite growth – strain 3D7 (AID 2306);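 further: 0% = DMSO wells and 100% = chloroquine plus artemisinin control wells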; details: P. falciparum 3D7 erythrocytic growth, LDH absorbance, 72 h; at 2 µM; stronger effect = higher value
[5] = target: Calcium-dependent protein kinase 1 (Plasmodium falciparum (isolate 3D7)) (UniProt P62344); experiment: PfCDPK1 kinase inhibitors, biochemical, TCAMS library (AID 1159585; cut-off not given, nearly all actives have IC50 up to about 0.98 µM;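 further: inhibitors leave more ATP so luminescence rises with inhibition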); details: recombinant PfCDPK1, Kinase-Glo ATP depletion luminescence
Chain of Calcium-dependent protein kinase 1 (Plasmodium falciparum (isolate 3D7)) (P62344 whole entry, looked up): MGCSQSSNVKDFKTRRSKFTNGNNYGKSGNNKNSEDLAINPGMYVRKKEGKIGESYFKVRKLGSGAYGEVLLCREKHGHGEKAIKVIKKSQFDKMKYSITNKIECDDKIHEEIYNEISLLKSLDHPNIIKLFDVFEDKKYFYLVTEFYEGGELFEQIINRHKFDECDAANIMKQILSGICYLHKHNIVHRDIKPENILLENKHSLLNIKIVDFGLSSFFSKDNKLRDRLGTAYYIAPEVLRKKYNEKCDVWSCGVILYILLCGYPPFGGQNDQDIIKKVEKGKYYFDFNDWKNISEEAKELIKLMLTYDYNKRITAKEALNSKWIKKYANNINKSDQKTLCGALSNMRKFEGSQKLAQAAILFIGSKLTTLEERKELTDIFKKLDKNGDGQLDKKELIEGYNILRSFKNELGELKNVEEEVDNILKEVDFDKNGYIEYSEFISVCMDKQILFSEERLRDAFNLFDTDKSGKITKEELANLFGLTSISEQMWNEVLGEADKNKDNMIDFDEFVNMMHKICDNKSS

[6] = target: Plasmodium falciparum protein kinase 6 (PK6, PF3D7_1337100) (UniProt Q8IDW1); experiment: PfPK6 kinase inhibitors, biochemical, TCAMS library (AID 1159586); details: recombinant PfPK6, Kinase-Glo ATP depletion luminescence
Chain of Plasmodium falciparum protein kinase 6 (PK6, PF3D7_1337100) (Q8IDW1 1-305): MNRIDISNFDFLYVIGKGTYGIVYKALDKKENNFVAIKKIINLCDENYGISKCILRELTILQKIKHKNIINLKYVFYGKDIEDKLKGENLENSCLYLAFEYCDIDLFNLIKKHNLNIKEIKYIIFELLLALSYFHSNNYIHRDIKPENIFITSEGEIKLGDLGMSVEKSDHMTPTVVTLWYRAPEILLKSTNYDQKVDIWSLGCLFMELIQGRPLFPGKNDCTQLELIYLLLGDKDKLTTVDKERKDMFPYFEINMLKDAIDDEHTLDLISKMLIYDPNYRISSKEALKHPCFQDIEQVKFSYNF

[7] = target: Protein kinase 7 (PK7), Plasmodium falciparum 3D7 (PF3D7_0213400) (UniProt Q7YTF7); experiment: inhibition of Plasmodium PK7 catalytic activity – biochemical, TCAMS antimalarial set, Kinase-Glo luminescence (AID 1159587); details: recombinant PfPK7, Kinase-Glo ATP depletion luminescence
Chain of Protein kinase 7 (PK7), Plasmodium falciparum 3D7 (PF3D7_0213400) (Q7YTF7 1-343): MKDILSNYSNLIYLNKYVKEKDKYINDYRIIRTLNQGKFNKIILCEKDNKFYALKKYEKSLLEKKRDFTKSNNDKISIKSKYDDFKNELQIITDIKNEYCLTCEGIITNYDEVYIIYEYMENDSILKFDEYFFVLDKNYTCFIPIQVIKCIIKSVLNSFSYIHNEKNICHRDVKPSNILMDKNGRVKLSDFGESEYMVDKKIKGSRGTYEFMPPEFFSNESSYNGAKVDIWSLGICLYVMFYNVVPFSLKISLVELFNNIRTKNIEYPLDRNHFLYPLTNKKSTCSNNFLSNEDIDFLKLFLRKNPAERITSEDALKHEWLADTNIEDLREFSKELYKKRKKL

[8] = target: Calcium-dependent protein kinase 4 (Plasmodium falciparum (isolate 3D7)) (UniProt Q8IBS5); experiment: PfCDPK4 kinase inhibitors, biochemical, TCAMS library (AID 1159588; cut-off not given, nearly all actives have IC50 up to about 0.91 µM); details: recombinant PfCDPK4, Kinase-Glo ATP depletion luminescence
Chain of Calcium-dependent protein kinase 4 (Plasmodium falciparum (isolate 3D7)) (Q8IBS5 whole entry, looked up): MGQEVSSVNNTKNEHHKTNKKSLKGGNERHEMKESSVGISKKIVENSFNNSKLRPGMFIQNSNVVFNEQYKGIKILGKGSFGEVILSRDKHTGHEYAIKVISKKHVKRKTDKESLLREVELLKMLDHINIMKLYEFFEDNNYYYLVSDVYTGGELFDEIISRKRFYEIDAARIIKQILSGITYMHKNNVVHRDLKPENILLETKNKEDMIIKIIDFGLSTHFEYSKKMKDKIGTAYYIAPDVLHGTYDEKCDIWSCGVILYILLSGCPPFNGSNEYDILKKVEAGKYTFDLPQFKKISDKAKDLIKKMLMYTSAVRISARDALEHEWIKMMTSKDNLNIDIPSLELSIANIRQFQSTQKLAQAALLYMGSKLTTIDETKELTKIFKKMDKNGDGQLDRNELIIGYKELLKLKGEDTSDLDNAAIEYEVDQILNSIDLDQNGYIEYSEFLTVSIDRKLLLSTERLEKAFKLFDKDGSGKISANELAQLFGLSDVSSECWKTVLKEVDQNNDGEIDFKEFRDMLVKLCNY

CCOC(=O)c1ccc(NC(=O)N(Cc2ccc(-c3ccc(CN4CCNCC4)cc3)cc2)Cc2cccnc2)cc1
inactive: growth inhibition [1] 34% | inhibition [2] 13% | inhibition [3] 2% | outcome [5] | outcome [6] | outcome [7] | outcome [8]
active: growth inhibition [4] 94%

O[C@@H](c1ccccc1)[C@@H]1CN(Cc2ccccc2)CC[C@@]1(O)c1ccccc1
inactive: inhibition [2] 4% | inhibition [3] -2% | outcome [5] | outcome [6] | outcome [7] | outcome [8]
active: growth inhibition [1] 82% | growth inhibition [4] 91%

Oc1ccc(CCNc2nc(NCc3cccc(-c4cc(C(F)(F)F)ccc4Cl)c3)nc(N3CCNCC3)n2)cc1
active: growth inhibition [4] 90%
inactive: growth inhibition [1] 8% | inhibition [2] 33% | inhibition [3] 0% | outcome [5] | outcome [6] | outcome [7] | outcome [8]

O=C(Cn1c(CCc2cccc(F)c2F)nc(=O)c2ccccc21)N(CCCN1CCCCC1)Cc1ccc(-c2ccc(C(F)(F)F)cc2)cc1
active: growth inhibition [1] 94% | inhibition [2] 100% | growth inhibition [4] 103%
inactive: inhibition [3] -2% | outcome [5] | outcome [6] | outcome [7] | outcome [8]

Fc1cccc(COc2ccc(Nc3ncnc4cc(/C=C/[C@@H]5CCCN5)sc34)cc2Cl)c1
active: growth inhibition [1] 56% | growth inhibition [4] 100%
inactive: inhibition [2] 17% | inhibition [3] -7% | outcome [5] | outcome [6] | outcome [7] | outcome [8]

Cc1cccc(-c2cccc(CNc3nc(NCCc4ccc(O)cc4)nc(N4CCNCC4)n3)c2)c1
active: inhibition [2] 50% | growth inhibition [4] 84%
inactive: growth inhibition [1] -3% | inhibition [3] 0% | outcome [5] | outcome [6] | outcome [7] | outcome [8]

CC(C)CC1(C(=O)OC(C)(C)C)CC(C(=O)OC(C)(C)C)C(c2cccs2)N1C(=O)c1ccc(C(C)(C)C)cc1 (stereo not given)
active: growth inhibition [1] 100% | growth inhibition [4] 101%
inactive: inhibition [2] 21% | inhibition [3] -2% | outcome [5] | outcome [6] | outcome [7] | outcome [8]

CC1CCCN(C(=O)C(C)Nc2cc(Cl)ccc2N2CCOCC2)C1 (stereo not given)
inactive: inhibition [2] -1% | inhibition [3] -5% | outcome [5] | outcome [6] | outcome [7] | outcome [8]
active: growth inhibition [1] 96% | growth inhibition [4] 101%

Cc1ccccc1C1CCN(C2CCC(NC(=O)c3csc(-c4cccc(Cl)c4)n3)CC2)CC1 (stereo not given)
active: growth inhibition [4] 85%
inactive: growth inhibition [1] 42% | inhibition [2] 33% | inhibition [3] 3% | outcome [5] | outcome [6] | outcome [7] | outcome [8]

O=C(Nc1cc(Cl)cc(Cl)c1)c1cnn(-c2ccc(F)cc2)c1C1CCNCC1
active: growth inhibition [4] 90%
inactive: growth inhibition [1] -1% | inhibition [2] 13% | inhibition [3] -2% | outcome [5] | outcome [6] | outcome [7] | outcome [8]

CCc1sc(N2CCN(C)CC2)nc1C(=O)NCCc1ccc(Cl)c(Cl)c1
active: growth inhibition [4] 92%
inactive: growth inhibition [1] 49% | inhibition [2] 5% | inhibition [3] 5% | outcome [5] | outcome [6] | outcome [7] | outcome [8]

O=C(Nc1cccc(CN2CCCN(Cc3ccccc3)CC2)c1)c1cc2ccccc2s1
inactive: growth inhibition [1] 28% | inhibition [2] 41% | inhibition [3] 1% | outcome [5] | outcome [6] | outcome [7] | outcome [8]
active: growth inhibition [4] 87%

Oc1ccc(CCNCCCCCCNCCc2ccc(Cl)c(Cl)c2)cc1O
active: growth inhibition [4] 101%
inactive: growth inhibition [1] 2% | inhibition [2] 21% | inhibition [3] -1% | outcome [5] | outcome [6] | outcome [7] | outcome [8]

CCN(CC)C(=O)C(=O)c1c[nH]c2ccc(Cl)cc12
active: growth inhibition [1] 96% | growth inhibition [4] 96%
inactive: inhibition [2] 1% | inhibition [3] 0% | outcome [5] | outcome [6] | outcome [7] | outcome [8]

Cc1cccc2[nH]c(-c3ccc(-c4cccc(CN5CCN(CC6CCCN(C)C6)CC5)c4)s3)nc12 (stereo not given)
active: growth inhibition [1] 99% | growth inhibition [4] 100%
inactive: inhibition [2] 47% | inhibition [3] 4% | outcome [5] | outcome [6] | outcome [7] | outcome [8]

COc1ccc(CN2CCCN(Cc3cccc(NC(=O)c4ccc5ccccc5c4)c3)CC2)cc1
active: growth inhibition [4] 93%
inactive: growth inhibition [1] 11% | inhibition [2] 27% | inhibition [3] -5% | outcome [5] | outcome [6] | outcome [7] | outcome [8]

O=C(Nc1ccc(-c2nc3ccccc3[nH]2)cc1)c1ccc(N2CCCC2)c([N+](=O)[O-])c1
active: growth inhibition [1] 95% | growth inhibition [4] 100%
inactive: inhibition [2] 43% | inhibition [3] -1% | outcome [5] | outcome [6] | outcome [7] | outcome [8]

Cn1c(Nc2nnc(C3CC3)s2)nc2cc(Nc3ccnc(Nc4cccc(CS(C)(=O)=O)c4)n3)ccc21
active: growth inhibition [1] 83% | growth inhibition [4] 97%
inactive: inhibition [2] -6% | inhibition [3] -1% | outcome [5] | outcome [6] | outcome [7] | outcome [8]

NS(=O)(=O)Cc1cccc(-c2ccnc3ccc(-c4cccc(S(N)(=O)=O)c4)cc23)c1
active: growth inhibition [4] 98%
inactive: growth inhibition [1] 42% | inhibition [2] 39% | inhibition [3] -2% | outcome [5] | outcome [6] | outcome [7] | outcome [8]

COc1ccc(-c2ccc([N+](=O)[O-])cc2C(=O)NCC(C)Oc2ccc(C(F)(F)F)cc2)cc1 (stereo not given)
active: growth inhibition [1] 81% | growth inhibition [4] 102%
inactive: inhibition [2] 6% | inhibition [3] 5% | outcome [5] | outcome [6] | outcome [7] | outcome [8]

CC(C)c1cc2c(cc1O)C(Cc1ccccc1Cl)N(C)CC2 (stereo not given)
active: growth inhibition [4] 97%
inactive: growth inhibition [1] 33% | inhibition [2] -7% | inhibition [3] -4% | outcome [5] | outcome [6] | outcome [7] | outcome [8]

CCOC(=O)N(C)/N=C/[C@H](CCc1ccccc1)NC(=O)[C@H](CC(C)C)NC(=O)c1cc2cccc(OC)c2o1
active: growth inhibition [1] 70% | growth inhibition [4] 86%
inactive: inhibition [2] 2% | inhibition [3] 1% | outcome [5] | outcome [6] | outcome [7] | outcome [8]

O=[N+]([O-])c1cc(C(c2ccc(O)c([N+](=O)[O-])c2)C(Cl)(Cl)Cl)ccc1O
active: growth inhibition [1] 98% | growth inhibition [4] 93%
inactive: inhibition [2] 2% | inhibition [3] 3% | outcome [5] | outcome [6] | outcome [7] | outcome [8]

COCCN1CCN(Cc2ccc(-c3cccc(-c4nc5ccccc5[nH]4)c3)cc2)CC1
inactive: growth inhibition [1] 10% | inhibition [2] 32% | inhibition [3] 0% | outcome [5] | outcome [6] | outcome [7] | outcome [8]
active: growth inhibition [4] 93%

CC(NC(=O)c1ccc(O)c(-c2ccc(Cl)c(Cl)c2)c1)C(=O)NCCN1CCCCC1 (stereo not given)
inactive: growth inhibition [1] 3% | inhibition [2] -2% | inhibition [3] 2% | outcome [5] | outcome [6] | outcome [7] | outcome [8]
active: growth inhibition [4] 97%

Cc1[nH]c(C)c(-c2ccc(Oc3ccc(OC(F)(F)F)cc3)cc2)c(=O)c1I
inactive: inhibition [2] 3% | inhibition [3] -3% | outcome [5] | outcome [6] | outcome [7] | outcome [8]
active: growth inhibition [1] 96% | growth inhibition [4] 95%

Fc1cccc(C=NNc2ccnc3ccccc23)c1
inactive: inhibition [2] 3% | inhibition [3] 7% | outcome [5] | outcome [6] | outcome [7] | outcome [8]
active: growth inhibition [1] 72% | growth inhibition [4] 103%

Cc1ccccc1N1CCN(c2ccc(C(=O)NC(C)C)cn2)CC1
active: growth inhibition [1] 91% | growth inhibition [4] 89%
inactive: inhibition [2] 13% | inhibition [3] -2% | outcome [5] | outcome [6] | outcome [7] | outcome [8]

Cc1ccc(O)cc1Nc1ccnc2cc(-c3ccncc3)ccc12
inactive: inhibition [2] 16% | inhibition [3] 6% | outcome [5] | outcome [6] | outcome [7] | outcome [8]
active: growth inhibition [1] 84% | growth inhibition [4] 100%

O=C(NCCc1ccccc1F)c1cc(Br)cc(N2CCN(c3ccncc3)CC2)c1
active: growth inhibition [1] 67% | growth inhibition [4] 97%
inactive: inhibition [2] 29% | inhibition [3] -2% | outcome [5] | outcome [6] | outcome [7] | outcome [8]

COc1ccc(N2CCN(CCCCNC(=O)c3ccc(NC(=O)c4ccc(Cl)cc4)cc3)CC2)c(C)c1
active: growth inhibition [1] 51% | growth inhibition [4] 100%
inactive: inhibition [2] 42% | inhibition [3] 0% | outcome [5] | outcome [6] | outcome [7] | outcome [8]

CNC(=O)c1cc(S(=O)(=O)N2CCN(c3ccccn3)CC2)c(C)s1
inactive: inhibition [2] -2% | inhibition [3] -1% | outcome [5] | outcome [6] | outcome [7] | outcome [8]
active: growth inhibition [1] 52% | growth inhibition [4] 91%

CCOC(=O)c1ccc(N2CCCCC2)c(NC(=O)C(Cl)(Cl)Cl)c1
inactive: inhibition [2] 11% | inhibition [3] 1% | outcome [5] | outcome [6] | outcome [7] | outcome [8]
active: growth inhibition [1] 97% | growth inhibition [4] 96%

Nc1c(Cl)cc(C(O)CNCCCCCOCCCc2ccc(O)c3ncccc23)cc1Cl (stereo not given)
inactive: growth inhibition [1] 12% | inhibition [3] -4% | outcome [5] | outcome [6] | outcome [7] | outcome [8]
active: inhibition [2] 65% | growth inhibition [4] 90%

COc1ccc(Cl)cc1C(=O)Nc1ccc(-c2nc3ccccc3[nH]2)cc1
active: growth inhibition [4] 92%
inactive: growth inhibition [1] 39% | inhibition [2] 42% | inhibition [3] -7% | outcome [5] | outcome [6] | outcome [7] | outcome [8]

Nc1nc(N)c2c(ccc3c2ccn3CCCC(F)(F)F)n1
inactive: growth inhibition [1] 34% | inhibition [3] 0% | outcome [5] | outcome [6] | outcome [7] | outcome [8]
active: inhibition [2] 66% | growth inhibition [4] 97%

CO/C(=C\C=C\c1cc2cc(Cl)c(Cl)cc2[nH]1)C(=O)NCCCN1CCCC[C@@H]1C
active: growth inhibition [1] 83% | growth inhibition [4] 99%
inactive: inhibition [2] 33% | inhibition [3] 1% | outcome [5] | outcome [6] | outcome [7] | outcome [8]

COc1cccc(C=CC(=O)N(CCN)Cc2ccccc2)c1
inactive: growth inhibition [1] -4% | inhibition [2] -14% | inhibition [3] -3% | outcome [5] | outcome [6] | outcome [7] | outcome [8]
active: growth inhibition [4] 99%

OC(CNCc1cccc(Oc2ccc(Cl)cc2)c1)c1cccc(C(F)(F)F)c1 (stereo not given)
inactive: inhibition [2] -1% | inhibition [3] 3% | outcome [5] | outcome [6] | outcome [7] | outcome [8]
active: growth inhibition [1] 78% | growth inhibition [4] 94%

CC(C)(CNC(=O)[C@@H]1CCCN(CCOc2ccc(F)c(F)c2)C1)c1nc(-c2ccc(Cl)c(O)c2)c(-c2ccncc2)[nH]1
active: growth inhibition [1] 77% | inhibition [2] 72% | growth inhibition [4] 101%
inactive: inhibition [3] -1% | outcome [5] | outcome [6] | outcome [7] | outcome [8]
